# Assay outcomes from PubChem BioAssay.
# In the library only some 7.4% were active in any assay of this set; here they are far more common.
# KinaseGlo FLuc = Counterscreen for Luciferase (Kinase-Glo TM) Inhibition; Luciferin 4-monooxygenase (Photuris pensylvanica), Q27757; Kinase-Glo luciferase, ATP luminescence, 8 min; Potency, µM (titrated, usually from 38.3 µM), without a hit: at the highest dose activity change, negative = inhibition, usual class: inhibitors; 0.28% of 200,000 active; AID 1379, 2008; note: % is set by controls: 0 for no effect and ±100 for the full control effect; nearly all actives have a fitted effect of over 60% in size
#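 Kinase-Glo luciferase light output from ATP and luciferin was measured with 10 uM ATP, within the enzyme's linear range. Buffer: 50 mM imidazole pH 7.2, 50 mM KCl, 7 mM MgCl2, 0.01% Tween 20, 0.05% BSA; luminescence read after 8 min at ambient temperature.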
# ELG1 genotox = qHTS screen for small molecules that induce genotoxicity in human embryonic kidney (HEK293T) cells expressing luciferase-tagged ELG1; HEK293T ELG1-luciferase reporter, luminescence, 16 h; Potency, µM (titrated, usually from 46 µM), for the others: top-dose activity change, positive = activation, most hits filed as activators; 1.3% of 330,000 active; note: % of control where 0% means no effect; nearly all actives have a fitted effect of over 60% in size
#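 HEK293T cells expressing luciferase-tagged ELG1 were exposed to compound or DMSO vehicle for 16 hr at 37 °C and 5% CO2. Luciferase activity was then measured with ONE-Glo after 30 min at room temperature.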
# FLuc modulator = qHTS profiling assay for firefly luciferase inhibitor/activator using purifed enzyme and Km concentrations of substrates (counterscreen for miR-21 project). Luciferin 4-monooxygenase (Photinus pyralis), P08659. purified FLuc, Km substrates, luminescence inhibition. 6.9% of 360,000 active. Potency, µM (series often up to 57.5 µM), for the others: at the highest dose activity change, negative = inhibition, hits mostly inhibitors;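 note: plate controls were vehicle for no effect and reference inhibitor for full effect; nearly all actives have a fitted effect of over 55% in size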
# Target sequence (P08659 whole entry, looked up): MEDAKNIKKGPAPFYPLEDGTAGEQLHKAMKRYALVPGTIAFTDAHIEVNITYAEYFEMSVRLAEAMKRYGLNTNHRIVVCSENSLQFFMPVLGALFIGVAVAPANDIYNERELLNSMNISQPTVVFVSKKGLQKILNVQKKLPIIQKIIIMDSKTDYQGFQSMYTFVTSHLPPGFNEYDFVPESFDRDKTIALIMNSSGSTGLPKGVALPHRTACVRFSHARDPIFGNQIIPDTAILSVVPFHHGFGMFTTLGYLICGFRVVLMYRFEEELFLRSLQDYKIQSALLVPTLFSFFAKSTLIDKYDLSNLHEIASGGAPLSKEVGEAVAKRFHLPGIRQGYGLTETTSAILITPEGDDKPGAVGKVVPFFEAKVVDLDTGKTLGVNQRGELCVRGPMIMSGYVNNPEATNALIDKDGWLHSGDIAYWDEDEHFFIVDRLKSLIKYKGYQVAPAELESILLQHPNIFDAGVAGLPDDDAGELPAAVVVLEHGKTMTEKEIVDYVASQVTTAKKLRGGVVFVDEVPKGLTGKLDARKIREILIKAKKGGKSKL
#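 Purified P. pyralis luciferase, 10 nM final, with Km-level 10 uM D-luciferin and 10 uM ATP in 50 mM Tris acetate pH 7.5, 10 mM Mg acetate, 0.01% Tween-20, 0.05% BSA; 6-point qHTS titration about 60 µM downward; luminescence read.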
# SMN2 splice up = qHTS Assay for Enhancers of SMN2 Splice Variant Expression | 2.8% of 210,000 active | Potency, µM (doses to about 46.1 µM), for the others: at the highest dose activity change, positive = activation, most hits filed as activators | HEK293 SMN2-luciferase splicing reporter, luminescence, 30-36 h | AID 1458, 2008; note: % of control where 0% means no effect; nearly all actives have a fitted effect of over 55% in size
#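 qHTS luciferase splicing reporter: luminescence rises when SMN2 exon 7 is included in transfected HEK293 cells. Compound exposure lasted 30-36 h at 37C, with 4.5 mM final sodium butyrate as control, followed by a ONE-Glo read.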
# NPC1 prom act = qHTS Assay for NPC1 Promoter Activators | 2.4% of 320,000 active | AID 485313, 2010 | Huh7 NPC1 promoter luciferase reporter, 24 h | Potency, µM (series often up to 9.22 µM), inactives show at the top dose activation, most hits filed as activators; note: % of control where 0% means no effect; nearly all actives have a fitted effect of over 60% in size
#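 Luminescence read-out of NPC1 promoter-driven luciferase in stably transfected Huh7 cells; compounds delivered in DMSO and left 24 h at 37C, 5% CO2, qHTS titration format.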
# Rab9 promoter act = qHTS Assay for Rab9 Promoter Activators. Huh7 Rab9 promoter-luciferase reporter, luminescence, 24 h. Potency, µM (titrated, usually from 9.22 µM), without a hit: at the top dose activation, negative = inhibition, most hits filed as activators. 2.8% of 320,000 active; note: % of control where 0% means no effect; nearly all actives have a fitted effect of over 60% in size
#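 Luciferase signal after 10 min detection reagent at ambient indicates Rab9 promoter upregulation; stably transfected Huh7 cells were treated 24 h with compound in DMSO at 37 °C, 5% CO2.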
# * = called active by the depositor; ? = inconclusive; / = not tested or not shown; [ ] = another dose, or the depositor's remark. Calls come from the whole dose curve; as a rule, active = well fitted curve in the direction sought with a large enough effect; inconclusive = small, poorly fitted or top-dose-only effect, or another doubt; inactive = no such curve, though single readings can be large; an effect the other way counts as inactive or inconclusive. Potency is the fitted concentration of half-maximal effect.
SMILES,KinaseGlo FLuc,ELG1 genotox,FLuc modulator,SMN2 splice up,NPC1 prom act,Rab9 promoter act
CCC(=O)Oc1ccc(NC(=O)c2ccco2)cc1,?,9%,12µM*,9%,2%,5%
N#CC1=C(N)N(c2cccc(Cl)c2)C2=C(C(=O)CCC2)C1c1cc(CN2CCOCC2)cs1 (stereo unspecified),/,/,-8%,10%,/,/
Cn1ncc2c(NCc3ccc(Cl)cc3)ncnc21,/,/,-1%,/,/,/
NNc1nc2sc3c(c2c(=O)n1-c1ccccc1)CCCC3,/,5%,12µM*,/,-6%,1%
CCOc1ccc(/C=N/Nc2ccccn2)cc1OC,-4%,21µM*,5.4µM*,14µM*,?,2.8µM*
NC(C(=O)O)(c1ccc(P(=O)(O)O)cc1)C1CC1 (stereo unspecified),/,/,/,7%,/,/
Cn1cccc1C(=O)C(=O)Nc1ccc(F)c(F)c1,-25%,?,11µM*,11µM*,2µM*,1.3µM*
CCOC(=O)c1ccc(NS(=O)(=O)c2ccc3c(c2)CCN3C(=O)CC)cc1,/,/,-18%,-30%,/,/
CC1=NN(C(N)=S)C(=O)C1N=Nc1ccc(C)cc1C (stereo unspecified),-4%,11µM*,4.8µM*,14µM*,?,?
O=C(CCCCn1c(=O)c2ccccc2n(Cc2ccc(Cl)cc2)c1=O)NCc1ccccc1Cl,/,/,-8%,-7%,/,/
CCCCOc1ccc(N=Nc2ccc(N)nc2N)cn1,/,?,13µM*,/,3.2µM*,2.5µM*
CS(=O)(=O)N1CCC2(CC1)CN(Cc1ccc(C#N)cc1)C2,0%,/,/,-6%,/,/
Cc1ccc(OCc2nc(-c3ccccn3)no2)c(Br)c1,10µM*,0.33µM*,0.21µM*,-61%,0.1µM*,0.28µM*
N/C(=N\OC(=O)c1cccc2ccccc12)c1ccncc1,/,?,24µM*,/,2%,-2%
COc1ccc(Cl)cc1C(=O)Nc1ccc2c(c1)OCCO2,/,?,1.9µM*,/,?,26%
O=C1N=c2ccccc2=C1c1sc(=S)n(CC2CCCO2)c1O (stereo unspecified),-7%,-3%,0%,-7%,0%,-1%
CC(=O)c1c(C)[nH]c(C(=O)OCC(=O)Nc2ccc(Cl)c(S(=O)(=O)N(C)C)c2)c1C,/,-9%,-2%,/,-4%,-24%
CCn1cc(C(=O)N2CCN(c3ccccc3OC)CC2)c(=O)c2cc(S(=O)(=O)N3CCC(C)CC3)ccc21,/,/,-13%,3%,/,/
CCc1ccc(CNC(=O)COc2cc(=O)n(CC)c3ccccc23)cc1,/,/,-8%,?,/,/
CCOc1ccc(NC(=O)c2ccc(-c3nc(COc4ccccc4)c(C)o3)cc2)cc1,/,/,-5%,/,/,/
Cc1ccc(-c2csc(N=C(N)N)n2)c(C)c1,/,5%,?,/,12%,13%
COc1ccc(Nc2nc3ccccc3s2)cc1,-8%,?,5.4µM*,10µM*,2.5µM*,1.4µM*
CC(C)Nc1ncnc2c1cnn2-c1ccccc1,-3%,?,2.4µM*,0.63µM*,1.4µM*,0.35µM*
CCc1nn2c(=O)cc(COC(=O)c3ccc(NC(=O)c4cccs4)cc3)nc2s1,/,/,-1%,/,/,/
COc1cc(C(=O)Nc2cccc(-c3nc4ccccc4o3)c2C)cc(OC)c1OC,-5%,4%,?,-3%,0%,8%
COc1ccc(-c2cc(N3C(=O)Nc4ccccc4N3O)n[nH]2)cc1,4%,-3%,11µM*,?,-1%,9%
O=C(O)Cc1ccc2oc(-c3ccccn3)nc2c1,/,12%,?,/,-8%,-5%[1.84 µM]
COc1cc2c(cc1OC)CN(c1ccc([N+](=O)[O-])cc1Cl)CC2,27%,10%,-10%,-37%,-7%,-4%
CC[C@H](C)[C@@H](NC(=O)O[C@H]1C(=O)c2ccc(OC)cc2O[C@@H]1c1ccc2c(c1)OCO2)C(=O)OC,0%,/,/,13%,/,/
COC(=O)c1ccccc1Oc1cnc2ccccc2n1,/,1%,-3%,/,2%,-3%
